Experimental findings from publication PMC8384837, “Expanding the binding specificity for RNA recognition by a PUF domain” are described below.

Substitutions are numbered along the chain they refer to.

Holding throughout (assay): yeast three-hybrid, YBZ-1, SC-Leu-His + 0.5 mM 3-AT, 4 days
Common to all, as to details: tags: N-Gal4 AD-HA kept; label: inside an RPR1-promoter hybrid RNA with tandem MS2 sites; ssRNA

One experiment has as its target PUM1 PUF domain R8-KRY (Homo sapiens, UniProt Q14671 828-1176, N1122K;Y1123R;Q1126Y). In outline: (§1)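 Matching RNA elements and Pumilio-1 PUF domain libraries, randomized at the three base-contacting residues of every repeat, were co-expressed from a centromeric plasmid in strain YBZ-1 (LexA–MS2 coat fusion, HIS3 reporter). The repeat regions were PCR-amplified and Illumina-sequenced from cells grown four days on SC-Leu (input) or SC-Leu-His + 0.5 mM 3-AT (selection). The interaction score is the log change in variant frequency from input to selection. It is computed in log2, with a pseudocount of 1 for absent variants.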

The next experiment addresses PUM1 PUF domain R8-PRR (Homo sapiens, UniProt Q14671 828-1176, N1122P;Y1123R;Q1126R). In outline: as §1
The next experiment deals with PUM1 PUF domain R5-RQV (Homo sapiens, UniProt Q14671 828-1176, C1007R;R1008Q;Q1011V). In outline: as §1
Another experiment addresses PUM1 PUF domain R5-LNT (Homo sapiens, UniProt Q14671 828-1176, C1007L;R1008N;Q1011T). The gist of the method:
as §1

A further experiment has as its target PUM1 PUF domain R5-RQW (Homo sapiens, UniProt Q14671 828-1176, C1007R;R1008Q;Q1011W). In outline: as §1
A further experiment addresses PUM1 PUF domain R1-KKR (Homo sapiens, UniProt Q14671 828-1176, S863K;R864K;Q867R). The gist of the method: as §1
The target of the next experiment is PUM1 PUF domain R1-RWQ (Homo sapiens, UniProt Q14671 828-1176, S863R;R864W). The gist of the method:
as §1

In a further experiment the target is T1, PUM1 PUF domain R6-TYR (Homo sapiens, UniProt Q14671 828-1176, N1043T;Q1047R).
T1 sequence: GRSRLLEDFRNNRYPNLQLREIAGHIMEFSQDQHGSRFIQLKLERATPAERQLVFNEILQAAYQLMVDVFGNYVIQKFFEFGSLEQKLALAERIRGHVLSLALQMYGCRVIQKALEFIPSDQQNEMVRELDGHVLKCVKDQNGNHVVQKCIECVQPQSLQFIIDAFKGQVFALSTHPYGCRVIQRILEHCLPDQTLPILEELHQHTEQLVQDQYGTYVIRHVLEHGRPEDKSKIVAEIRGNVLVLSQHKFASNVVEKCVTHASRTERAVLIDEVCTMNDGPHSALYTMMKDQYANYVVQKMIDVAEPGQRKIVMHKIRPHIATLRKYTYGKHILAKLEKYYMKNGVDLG
The gist of the method: as §1

The target of a further experiment is T2, PUM1 PUF domain R6-QWG (Homo sapiens, UniProt Q14671 828-1176, N1043Q;Y1044W;Q1047G).
T2 sequence: T1 sequence with T216Q, Y217W, R220G
The gist of the method: as §1

The next experiment concerns the target T3, PUM1 PUF domain R6-HWC (Homo sapiens, UniProt Q14671 828-1176, N1043H;Y1044W;Q1047C).
T3 sequence: T1 sequence with T216H, Y217W, R220C
In outline: as §1

Another experiment concerns the target PUM1 PUF domain R5-CSR (Homo sapiens, UniProt Q14671 828-1176, R1008S;Q1011R). The gist of the method: as §1
Another experiment has as its target PUM1 PUF domain R7-RPI (Homo sapiens, UniProt Q14671 828-1176, S1079R;N1080P;E1083I). In outline: as §1
In another experiment the target is PUM1 PUF domain R3-TSE (Homo sapiens, UniProt Q14671 828-1176, C935T;R936S;Q939E). In outline:
as §1

A further experiment addresses PUM1 PUF domain R3-AFG (Homo sapiens, UniProt Q14671 828-1176, C935A;R936F;Q939G). In outline:
as §1

In the case of “GGCUAGAACUAGUGGAUCCCCCGGCGCCCGGCGGCUCGAGCCCGGGUAAGCGUAAAUAGUCUGCAUGCCGCCGGGCGCCAUGCCUGCAGGUCGACUCUAGAAAACAUG”, the binding signal was 3.46 log2 enrichment (interaction score) with PUM1 PUF domain R8-KRY and 4.08 log2 enrichment (interaction score) with PUM1 PUF domain R8-PRR.

Turning to “GGCUAGAACUAGUGGAUCCCCCGGCGCCCGGCGGCUCGAGCCCGGGUAAGUGUUAAUAGUCUGCAUGCCGCCGGGCGCCAUGCCUGCAGGUCGACUCUAGAAAACAUG”, the results for the binding signal in the experiment with PUM1 PUF domain R5-RQV, in the experiment with PUM1 PUF domain R5-LNT and in the experiment with PUM1 PUF domain R5-RQW were 4.22 log2 enrichment (interaction score), 4.04 log2 enrichment (interaction score) and 2.23 log2 enrichment (interaction score), respectively.

Regarding “GGCUAGAACUAGUGGAUCCCCCGGCGCCCGGCGGCUCGAGCCCGGGUAAGUGUAAAUCGUCUGCAUGCCGCCGGGCGCCAUGCCUGCAGGUCGACUCUAGAAAACAUG”, the results for the binding signal with PUM1 PUF domain R1-KKR and in the experiment with PUM1 PUF domain R1-RWQ were 6.78 log2 enrichment (interaction score) and 6.93 log2 enrichment (interaction score), respectively.

Turning to “GGCUAGAACUAGUGGAUCCCCCGGCGCCCGGCGGCUCGAGCCCGGGUAAGUGCAAAUAGUCUGCAUGCCGCCGGGCGCCAUGCCUGCAGGUCGACUCUAGAAAACAUG”, in the experiment with PUM1 PUF domain R6-TYR, the binding signal was 5.11 log2 enrichment (interaction score).

“GGCUAGAACUAGUGGAUCCCCCGGCGCCCGGCGGCUCGAGCCCGGGUAAGUGAAAAUAGUCUGCAUGCCGCCGGGCGCCAUGCCUGCAGGUCGACUCUAGAAAACAUG”: the binding signal with PUM1 PUF domain R6-QWG is 3.38 log2 enrichment (interaction score); with PUM1 PUF domain R6-HWC it was 6.25 log2 enrichment (interaction score).

As to “GGCUAGAACUAGUGGAUCCCCCGGCGCCCGGCGGCUCGAGCCCGGGUAAGUGUCAAUAGUCUGCAUGCCGCCGGGCGCCAUGCCUGCAGGUCGACUCUAGAAAACAUG”, the binding signal with PUM1 PUF domain R5-RQV was 4.73 log2 enrichment (interaction score); with PUM1 PUF domain R5-RQW it was 1.8 log2 enrichment (interaction score); with PUM1 PUF domain R5-CSR, 4.8 log2 enrichment (interaction score).

For the sequence “GGCUAGAACUAGUGGAUCCCCCGGCGCCCGGCGGCUCGAGCCCGGGUAAGUCUAAAUAGUCUGCAUGCCGCCGGGCGCCAUGCCUGCAGGUCGACUCUAGAAAACAUG”, the binding signal with PUM1 PUF domain R7-RPI is 0.71 log2 enrichment (interaction score).

As for “GGCUAGAACUAGUGGAUCCCCCGGCGCCCGGCGGCUCGAGCCCGGGUAAGUGUAAGUAGUCUGCAUGCCGCCGGGCGCCAUGCCUGCAGGUCGACUCUAGAAAACAUG”, the binding signal in the experiment with PUM1 PUF domain R3-TSE was 4.66 log2 enrichment (interaction score); with PUM1 PUF domain R3-AFG it was 0.76 log2 enrichment (interaction score).
